Smad3 inh – Smad3 (human) transcription factor binding inhibition; TR-FRET Smad3/Dy647-FoxH1 peptide binding, europium anti-His; inhibition, % at 25 µM; hit rate 0.29% among 88,000;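 active = compounds that reduce the energy-transfer binding signal between the protein and its labelled peptide by more than half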;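 also: 0% = Smad3 plus labelled peptide maximal FRET and 100% = peptide-only background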
Target sequence (P84022 whole entry, looked up): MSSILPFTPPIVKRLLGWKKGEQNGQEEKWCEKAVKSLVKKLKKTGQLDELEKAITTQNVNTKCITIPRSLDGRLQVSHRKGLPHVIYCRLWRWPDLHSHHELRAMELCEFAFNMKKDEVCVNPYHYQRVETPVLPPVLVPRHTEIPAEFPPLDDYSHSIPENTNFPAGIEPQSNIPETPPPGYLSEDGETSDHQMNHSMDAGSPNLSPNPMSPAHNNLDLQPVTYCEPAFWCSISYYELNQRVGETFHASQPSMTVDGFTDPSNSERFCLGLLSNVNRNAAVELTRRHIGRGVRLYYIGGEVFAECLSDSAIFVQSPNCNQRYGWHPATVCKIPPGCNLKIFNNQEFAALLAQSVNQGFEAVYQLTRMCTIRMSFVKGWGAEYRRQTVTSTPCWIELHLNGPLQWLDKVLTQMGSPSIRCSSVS
ERa coact pot – ER-alpha (human) coactivator binding potentiation | P03372 | TR-FRET ERalpha-LBD/SRC-Cy5 coactivator binding, 2 h; 100 = basal binding, no effect | coactivator binding (% of control), % at 25.6 µM | hit rate 1.3% among 86,000 | AID 639; in the data active = activity above about 200%;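 also: binding measured in presence of low estradiol as agonist stimulus; 0% = peptide alone without receptor and 100% = receptor with peptide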
ERb SRC1 inh – ER-beta (human) coactivator binding inhibition. TR-FRET ER-beta LBD / SRC1-Cy5 peptide binding; receptor agonist-loaded with 1 µM estradiol. Q92731. hit rate 1.3% among 86,000. inhibition, % at 25.6 µM;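 active = compounds whose percent inhibition of the receptor-coactivator binding signal exceeds about 50% in the single-dose screen, limit read from the data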;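 also: 0% = receptor plus peptide wells without compound and 100% = peptide-only wells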
Candida biofilm – kills Candida albicans biofilms; C. albicans biofilm + clotrimazole, Alamar Blue; AID 834; hit rate 0.14% among 85,000; inhibition, % at 6 µM;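 active = inhibition above 20%; inactive = inhibition below 20%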;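 also: preformed 24 hr biofilms exposed to compound for 48 hr; 0% = biofilm without compound and 100% = blank killed by clotrimazole plus chlorhexidine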
ERa coact inh – blocks coactivator binding to human estrogen receptor alpha. P03372. TR-FRET ER-alpha LBD / SRC-1 peptide, estradiol-bound. inhibition, % at 25.6 µM. hit rate 1.7% among 86,000; in the data active = inhibition above about 50%;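 also: 0% = receptor plus peptide control and 100% = peptide only without receptor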
* marks the source's active call; other numbers are inactive results; i = inactive; . = no result shown; [ ] = remark or other dose. A selection: hits, their analogues and other compounds. The true share with any hit is near 3.8%.

SMILES | Smad3 inh | ERa coact pot | ERb SRC1 inh | Candida biofilm | ERa coact inh
O=C(NCCN1CCCCCC1)c1ccc(CS(=O)(=O)c2ccc(Br)cc2)o1 | 14.7 | 65.8 | 49.8 | 4.4 | 80.6*[fluorescence artefact?]
O=C(NCc1cccnc1)C1c2ccccc2C(=O)N1Cc1ccco1 (centres undefined) | 11.9 | 92.7 | 51.0*[fluorescence artefact?] | 8.2 | 0.1
CC(C)(SCc1ccccc1)[C@H](N)C(=O)O | -7.1 | . | . | . | .
Cc1oc(-c2ccccc2)nc1C(=O)Nc1nccs1 | 2.2 | 90.5 | 37.0 | 0.7 | 52.3*[fluorescence artefact?]
O=C(O)C1CC(=O)N(c2ccc(F)cc2)C1 (centres undefined) | 7.1 | 130.7 | -0.8 | 5.4 | 5.0
Cc1cc(OCC(=O)Nc2ccc3oc(-c4ccncc4)nc3c2)ccc1Cl | -12.2 | 203.8*[fluorescence artefact?] | 35.9 | 10.7 | 46.8
Cc1cc(C2(c3cc(C)c(O)c(C(=O)O)c3)OS(=O)(=O)c3ccccc32)cc(C(=O)O)c1O | 20.1 | . | . | . | .
CCN1CCN(CCCNC(=O)c2cc3c(=O)[nH]c4ccccc4c3s2)CC1 | -15.3 | 108.9 | 6.8 | 2.4 | 7.8
CC1CCCCN1CC(=O)Nc1sc2c(c1C#N)CCC2 (centres undefined) | -9.4 | 72.6 | 52.7* | 10.8 | 45.6
Cc1ccc(CN2C(=O)/C(=C3\SC(N4CCOCC4)=NC3=O)c3cc(Br)ccc32)cc1 | -1.5 | 10.7 | 12.9 | 4.3 | 24.1
Cc1noc(C)c1C(=O)NCc1ccco1 | -14.0 | 96.7 | 7.1 | -1.8 | -11.7
COc1cc(NC(=O)c2cccs2)c(C(=O)OCC(=O)NC(=O)NC(C)(C)C)cc1OC | -12.1 | 100.7 | 75.3* | 1.7 | 15.7
CCOc1cccc(-c2nnc3sc(-c4ccco4)nn23)c1 | -13.6 | 243.8* | 2.0 | 5.6 | 1.7
O=C1NCCCC2c3cc(O)c4ccccc4c3OC12N1CCCCC1 (centres undefined) | 29.0 | 37.1 | 54.5* | 6.2 | 43.0
COc1cc(NC(=O)CN2CC(c3ccccc3)CC2=O)cc(OC)c1 (centres undefined) | 4.4 | 82.7 | -8.6 | 20.4* | -4.3
N#Cc1nc(-c2ccc(OCc3ccccc3)cc2)oc1NCc1cccnc1 | 2.3 | 92.2 | -5.6 | 5.8 | 3.5
CN=C1SC(CC(=O)Nc2ccc(C(C)=O)cc2)C(=O)N1C (centres undefined) | 0.3 | 51.8 | 70.9* | -1.9 | 79.4*
CN1CCCN(C)C1c1cc([N+](=O)[O-])ccc1O | -44.1 | . | . | . | .
COc1ccc(OC)c(C(=O)CSc2nnc(-c3ccc(OC)c(OC)c3)o2)c1 | -21.3 | 329.1* | 27.1 | 5.2 | -10.5
O=C(COc1ccc(F)c(Cl)c1)c1ccc[nH]1 | 8.4 | 39.6 | 45.2 | 3.2 | 66.5*[fluorescence artefact?]
CCOC(=O)c1cc2c(=O)n3ccccc3nc2n(Cc2ccco2)c1=NC(=O)c1cccnc1 | 5.5 | 82.8 | 40.2 | 1.8 | 22.9
C[N@@+]1(Cc2ccc(Cl)c(Cl)c2)CCC[C@@H]1c1ccc[n+](Cc2ccc(Cl)c(Cl)c2)c1 | 1.3 | . | . | . | .
CCc1ccc2nc(NC(=O)c3ccc4c(=O)[nH]c(CN5CCOCC5)nc4c3)sc2c1 | 14.8 | 170.1 | 48.2 | 2.5 | 69.0*
Nc1nc2ccc(N3CCOCC3)cc2s1 | -2.6 | 82.2 | 24.4 | -1.3 | -7.1
COc1ccc(Cn2nnnc2C(c2ccccc2OC)N2CCC(C(N)=O)CC2)cc1 (centres undefined) | 5.3 | 99.6 | 64.2* | 2.9 | -4.8
SMILES | Smad3 inh | ERa coact pot | ERb SRC1 inh | Candida biofilm | ERa coact inh
O=C(O)[C@H]1CCCC[C@@H]1C(=O)Nc1nc2ccccc2[nH]1 | 3.4 | . | . | . | .
O=C(O)/C=C(/CC(=O)O)C(=O)O | 14.3 | . | . | . | .
Cc1ccc(C(=N)c2ccccc2Cc2cccc3ccccc23)c2ccccc12 | 46.2 | . | . | . | .
O=C1N=C(N2CCOCC2)S/C1=C1\C(=O)N(Cc2ccccc2)c2ccc(Br)cc21 | -4.2 | 33.7 | 44.0 | 6.9 | 92.9*[fluorescence artefact?]
COc1ccc(C(=O)CSc2nnc(-c3ccccc3)o2)cc1 | -89.1 | 90.4 | 5.4 | 7.5 | 21.8
Cc1ccc(C)n1-c1cccc(C(=O)O)c1 | 0.9 | 327.6* | 25.5 | 6.0 | -0.4
CN1CCN(C(c2cccnc2)c2ccc3cccnc3c2O)CC1 (centres undefined) | 8.2 | 83.2 | 59.9*[fluorescence artefact?] | 11.7 | 78.2*[fluorescence artefact?]
CC(=O)[C@H]1CC[C@@H]2[C@]1(C)CC=C1[C@@]23C=C[C@@]2(C[C@H](O)CC[C@@]12C)[C@H](C(=O)O)[C@@H]3C(=O)O | 35.9 | . | . | . | .
CC(C)Cn1c(N)c(C(=O)COC(=O)CC23CC4CC(CC(C4)C2)C3)c(=O)n(C)c1=O | 11.7 | 93.2 | -4.4 | 4.6 | 6.4
Cn1c(SCC(=O)Nc2ccccc2F)nnc1-c1cc2ccccc2o1 | -75.9 | 596.6*[fluorescence artefact?] | 5.7 | 4.5 | -40.4
C[C@H](C(=O)c1ccncc1)c1ccccn1 | -0.3 | . | . | . | .
Cc1nc(NNC(=O)c2ccc([N+](=O)[O-])cc2)cc(-c2ccccc2)n1 | 6.8 | 203.5*[fluorescence artefact?] | 5.8 | 1.4 | 10.5
Cn1c(SCC(=O)Nc2sccc2C#N)nnc1-c1ccccc1 | -6.3 | 28.9 | 45.7 | 7.9 | 53.4*
COc1ccc(-n2c(SCC(=O)Nc3nccs3)nc3sc4c(c3c2=O)CCN(C)C4)cc1 | 3.6 | 182.2 | 24.6 | 5.2 | 51.1*
COc1ccc(-c2noc(-c3ccc(Br)o3)n2)cc1OC | -27.0 | 386.7*[fluorescence artefact?] | -0.8 | -1.8 | -2.1
Cc1nc(NCc2ccc3c(c2)OCO3)c2nnn(Cc3ccccc3)c2n1 | 3.3 | 154.4 | 26.7 | 5.2 | 63.1*[fluorescence artefact?]
Cc1nc2c(Br)c3nc(C(F)(F)F)[nH]c3c(Br)c2[nH]1 | 3.0 | 67.6 | 73.7*[fluorescence artefact?] | -5.3 | 38.2
Cc1cc(C)cc(NS(=O)(=O)c2ccc3oc(=O)ccc3c2)c1 | 2.2 | 97.5 | -1.3 | -1.1 | 3.6
CC(=O)Nc1ccc(OC(=O)CC2SC(=O)NC2=O)cc1 (centres undefined) | -6.7 | 70.1 | 56.3* | 11.3 | 40.7
O=C(NCc1ccco1)c1cc2ccccc2c(=O)o1 | 3.5 | 67.3 | 47.4 | 1.6 | 57.1*
Cn1c(SCC(=O)Nc2ccc3c(c2)oc2ccccc23)nnc1-c1ccccc1 | 11.4 | 250.6*[fluorescence artefact?] | 30.9 | 11.5 | 51.5*
COc1cc(NC(=O)c2cccs2)c(C(=O)OCC(=O)NC(=O)NCc2ccccc2)cc1OC | -418.2 | 344.4* | 0.9 | 3.6 | 39.3
c1ccc(Cn2nnnc2CN2CCN(Cc3ccc4c(c3)OCO4)CC2)cc1 | 8.2 | 208.6* | 0.3 | 8.4 | 6.1
O=C(Nc1ccc2oc(-c3ccncc3)nc2c1)c1c(F)c(F)c(F)c(F)c1F | -22.3 | 265.7* | 10.9 | -4.0 | 22.2
O=C1C(c2ccncc2)N(CCC2=CCCCC2)C(=O)CN1C1CCCCC1 (centres undefined) | 4.5 | 114.2 | -4.0 | 5.9 | 3.5
C=CCn1c(SCC(=O)c2ccc(Br)cc2)nnc1C(CC(C)C)NC(=O)c1cccs1 (centres undefined) | -7.6 | 100.1 | -2.3 | 5.7 | -6.9
CCCCCC(=O)Nc1ccc2oc(-c3cccnc3)nc2c1 | 10.7 | 112.0 | -25.0 | 3.1 | -6.7
O[C@H](C[C@@H]1CCCCN1)c1ccc2c(c1)oc1ccccc12 | 2.6 | . | . | . | .
COc1ccc(C(=O)Oc2c(CN3CCOCC3)cc(Cl)c3cccnc23)cc1 | 23.4 | 114.5 | 7.1 | 9.4 | 1.5
COc1ccc(N/C(N)=N/c2nc(CSc3ccc(C)cc3)cc(=O)[nH]2)cc1 | -5.9 | 120.7 | -7.8 | 8.1 | -7.2
